The results in this text go back to PubChem BioAssay AID2283334 (EPA ToxCast).

By AC50 is commonly meant the concentration giving half of the maximal activity seen.

Records with an inconclusive call do not appear. Calls of active or inactive are those of the source. How the source made its calls: active means hit-call score of the fitted dose curve at least 0.9, where 1 is the maximum; inactive means score below 0.9.

The assay has as its target Grik1 (gene 29559) (UniProt P22756). Description: NVS_IC_rKAR: NovaScreen (NVS) Ion Channel Assay for Kainic Acid Receptors (KAR). The method in brief:
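Radioligand displacement binding using rat forebrain membranes, 1 h incubation, filter-based scintillation counting. Screened in duplicate at 25 uM, with actives retested in concentration-response up to 50 uM; fitted against DMSO.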

Sequence of Grik1 (gene 29559) (P22756 whole entry, looked up): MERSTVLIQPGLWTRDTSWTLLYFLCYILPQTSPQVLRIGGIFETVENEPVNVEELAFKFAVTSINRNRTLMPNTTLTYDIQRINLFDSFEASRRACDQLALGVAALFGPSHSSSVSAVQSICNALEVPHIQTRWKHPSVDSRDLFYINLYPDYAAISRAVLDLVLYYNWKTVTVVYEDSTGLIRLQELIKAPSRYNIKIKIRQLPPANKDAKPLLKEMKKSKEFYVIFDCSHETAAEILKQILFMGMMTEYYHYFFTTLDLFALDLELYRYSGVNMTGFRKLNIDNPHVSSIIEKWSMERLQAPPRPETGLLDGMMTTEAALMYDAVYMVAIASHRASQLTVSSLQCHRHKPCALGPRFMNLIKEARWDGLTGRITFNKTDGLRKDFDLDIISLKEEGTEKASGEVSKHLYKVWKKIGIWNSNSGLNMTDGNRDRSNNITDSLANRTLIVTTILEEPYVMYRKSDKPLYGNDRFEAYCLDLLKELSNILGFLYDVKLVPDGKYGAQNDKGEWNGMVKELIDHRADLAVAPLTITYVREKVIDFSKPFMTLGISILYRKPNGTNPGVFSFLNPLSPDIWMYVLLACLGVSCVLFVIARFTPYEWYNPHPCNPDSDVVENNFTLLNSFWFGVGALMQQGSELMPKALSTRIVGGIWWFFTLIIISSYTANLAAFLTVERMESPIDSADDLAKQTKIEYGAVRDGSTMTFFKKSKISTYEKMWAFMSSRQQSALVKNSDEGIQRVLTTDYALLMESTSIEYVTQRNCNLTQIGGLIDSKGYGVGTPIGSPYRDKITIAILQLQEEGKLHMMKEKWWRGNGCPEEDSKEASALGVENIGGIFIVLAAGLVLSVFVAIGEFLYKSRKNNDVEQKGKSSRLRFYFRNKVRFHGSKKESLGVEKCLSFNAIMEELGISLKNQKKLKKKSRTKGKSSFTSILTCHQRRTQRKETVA

As for `CCCCCCC(C)OC(=O)COc1nc(F)c(Cl)c(N)c1Cl` (configuration not stated), the AC50 is 30.2 µM (active).

With `CCCCCCCCCCCCCCCCCC(=O)O`, the AC50 is 1.4 µM (active).
